According to PubChem BioAssay (Tox21):
Inconclusive results are not listed. The source made the active and inactive calls. Unless noted, calls follow the shape of the dose curve; as a rule, active = well fitted curve in the direction sought with a large enough effect in the repeat runs; inconclusive = weak or mixed curves; inactive = no such curve, though single readings can be large; an effect the other way counts as inactive or inconclusive.

Key:
[1] = qHTS assay to identify small molecule agonists of the estrogen receptor alpha (ER-alpha) signaling pathway in the presence of an antagonist - cell viability counter screen (AID 1259386);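 also: series mostly up to about 92 µM; cells exposed to compounds for 22 h at 37 °C before the viability read; nearly all actives have a fitted effect of over 30% in size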
How it was run: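 Viability counter screen using VM7Luc4E2 (full-length ER-alpha, four ERE-luciferase). The cells were treated with compounds alongside ICI-182,780 10.0nM for 22hr, and live-cell protease fluorescence was quantified with CellTiter-Fluor.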

[2] = molecular target: Progesterone receptor (Homo sapiens) (UniProt P06401); assay: qHTS assay to identify small molecule agonists of the progesterone receptor (PR) signaling pathway (AID 1346784; calls by dose curve; also: nearly all actives have a fitted effect of over 30% in size)
Chain of Progesterone receptor (Homo sapiens) (P06401 whole entry, looked up): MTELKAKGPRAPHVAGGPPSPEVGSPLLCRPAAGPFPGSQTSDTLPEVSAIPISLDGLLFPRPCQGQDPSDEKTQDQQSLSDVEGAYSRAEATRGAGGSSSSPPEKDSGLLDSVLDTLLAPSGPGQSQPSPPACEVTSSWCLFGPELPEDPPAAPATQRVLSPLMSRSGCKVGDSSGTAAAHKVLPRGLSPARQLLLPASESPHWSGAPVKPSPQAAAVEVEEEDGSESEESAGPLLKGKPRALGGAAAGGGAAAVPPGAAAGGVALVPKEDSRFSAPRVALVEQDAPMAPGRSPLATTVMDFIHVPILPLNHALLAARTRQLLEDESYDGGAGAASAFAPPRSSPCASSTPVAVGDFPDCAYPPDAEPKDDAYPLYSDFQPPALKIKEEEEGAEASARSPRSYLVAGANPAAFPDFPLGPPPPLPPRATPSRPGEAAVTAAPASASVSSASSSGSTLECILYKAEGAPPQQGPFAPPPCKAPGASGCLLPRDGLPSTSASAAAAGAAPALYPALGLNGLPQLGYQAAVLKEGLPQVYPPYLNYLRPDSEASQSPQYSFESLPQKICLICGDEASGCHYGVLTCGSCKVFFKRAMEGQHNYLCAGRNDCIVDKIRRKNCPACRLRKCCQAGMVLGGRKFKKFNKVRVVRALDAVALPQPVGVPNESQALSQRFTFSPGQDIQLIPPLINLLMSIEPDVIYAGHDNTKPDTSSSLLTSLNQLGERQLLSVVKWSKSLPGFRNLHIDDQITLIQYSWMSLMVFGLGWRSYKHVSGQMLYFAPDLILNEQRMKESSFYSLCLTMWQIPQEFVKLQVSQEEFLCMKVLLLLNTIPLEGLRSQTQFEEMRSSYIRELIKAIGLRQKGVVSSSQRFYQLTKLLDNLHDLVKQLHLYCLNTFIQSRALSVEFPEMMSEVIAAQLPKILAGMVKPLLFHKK
How it was run: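 Beta-lactamase reporter read-out: after 16 hr compound treatment at 37C and a further 2 hr at room temperature with LiveBLAzer B/G FRET substrate, fluorescence was measured in PR-UAS-bla HEK 293T cells grown in 2% charcoal-stripped serum.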

[3] = molecular target: Progesterone receptor (Homo sapiens) (UniProt P06401); assay: qHTS assay to identify small molecule antagonists of the progesterone receptor (PR) signaling pathway (AID 1346795; active = well fitted inhibition curve with a large enough effect in the signal ratio in the repeat runs, not every such curve was filed as active; the % refers to the signal ratio)
How it was run: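 Read-out is fluorescence from the LiveBLAzer B/G FRET substrate, cleaved by a UAS-controlled beta-lactamase in PR-UAS-bla HEK293T cells after 16 hr exposure to compound plus 1 nM promegestone (final), followed by 2 hr at room temperature.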

[4] = qHTS assay to identify small molecule antagonists of the progesterone receptor (PR) signaling pathway - cell viability counter screen (AID 1346798);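 also: HEK293T PR-UAS-bla cells stimulated with the agonist R5020; series mostly up to about 92 µM; nearly all actives have a fitted effect of over 50% in size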
How it was run: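 HEK293T PR-UAS-bla, 2% charcoal-stripped FBS; 4 hr pre-plate; cpd + R5020, 16 h 37C; LiveBLAzer read first; then CellTiter-Glo 30 min RT, luminescence.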

[5] = qHTS assay to identify small molecule agonists of the progesterone receptor (PR) signaling pathway - cell viability counter screen (AID 1346799; calls by dose curve; also: nearly all actives have a fitted effect of over 45% in size)
How it was run: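 Luminescence from CellTiter-Glo, added after the beta-lactamase FRET read in the same wells, gave cytotoxicity in PR-UAS-bla HEK293T cells treated with compounds for 16 hr at 37C.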

[6] = qHTS assay to identify small molecule antagonists of the TGF-beta/Smad signaling pathway - cell viability counter screen (AID 1346824); also: nearly all actives have a fitted effect of over 50% in size
How it was run: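 SBE-bla HEK 293T cells, incubated overnight, then compound plus 0.25 ng/mL TGF-beta1 (stock added) for 5 hr at 37 C. Viability was read in the same wells by CellTiter-Glo luminescence after 30 min at room temperature.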

[7] = qHTS assay to identify small molecule agonists of the TGF-beta/Smad signaling pathway - cell viability counter screen (AID 1346829); also: top concentration of the series differs between compounds; nearly all actives have a fitted effect of over 45% in size
How it was run: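 Compound-treated SBE-bla HEK 293T cells (5 hr, 37 C) were assessed for viability with CellTiter-Glo in parallel with the reporter read.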

[8] = qHTS assay to identify small molecule agonists of the TGF-beta/Smad signaling pathway (AID 1346859; active = well fitted activation curve with a large enough effect in the signal ratio in the repeat runs, not every such curve was filed as active; the % refers to the signal ratio; also: series mostly up to about 77 µM)
How it was run: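 SBE-bla HEK 293T, 4,000 cells/well, plated o/n; cpd in DMSO, 5 hr, 37 C/5% CO2; B/G FRET substrate 2 hr RT; ex 405, em 460/530 nm.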

[9] = molecular target: Thyrotropin-releasing hormone receptor (Homo sapiens) (UniProt P34981); assay: qHTS assay to identify small molecule antagonists of the thyrotropin-releasing hormone receptor (TRHR) signaling pathway (AID 1346877; active = well fitted inhibition curve with a large enough effect in the repeat runs, not every such curve was filed as active; also: series mostly up to about 51 µM)
Chain of Thyrotropin-releasing hormone receptor (Homo sapiens) (P34981 whole entry, looked up): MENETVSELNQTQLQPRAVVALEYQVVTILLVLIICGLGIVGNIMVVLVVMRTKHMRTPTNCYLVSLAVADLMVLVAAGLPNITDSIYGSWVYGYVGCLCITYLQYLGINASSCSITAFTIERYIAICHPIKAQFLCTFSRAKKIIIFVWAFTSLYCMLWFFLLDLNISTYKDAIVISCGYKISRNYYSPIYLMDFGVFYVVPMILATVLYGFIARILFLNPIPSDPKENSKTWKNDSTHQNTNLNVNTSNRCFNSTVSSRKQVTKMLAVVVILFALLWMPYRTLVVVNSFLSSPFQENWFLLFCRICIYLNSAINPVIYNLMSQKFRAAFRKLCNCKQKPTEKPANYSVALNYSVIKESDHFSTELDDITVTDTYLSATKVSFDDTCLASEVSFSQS
How it was run: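 Following an 18 h incubation at 37 °C and a 2 h calcium dye load, TRHR-HEK293 cells were exposed to compound (5 min, room temperature) and challenged with TRH, 1 nM final.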

[10] = molecular target: Thyrotropin-releasing hormone receptor (Homo sapiens) (UniProt P34981); assay: qHTS assay to identify small molecule agonists of the thyrotropin-releasing hormone receptor (TRHR) signaling pathway (AID 1346891; calls by dose curve; also: series mostly up to about 58 µM)
How it was run: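 Intracellular calcium rise, read as fluorescence every second for 3 min, served as the agonist signal in dye-loaded HEK293 cells expressing TRHR; each compound ran at 15 concentrations in triplicate.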
% is scaled to controls: 0 for no effect and ±100 for the full control effect.

Cc1cccc(C)c1NC(=O)c1ccccc1C(=O)O
inactive: Potency [1] | Potency [2] | Potency [3] | Potency [4] | Potency [5] | outcome [6] | outcome [7] | outcome [8] | outcome [9] | outcome [10]

CCCCOC(=O)c1ccccc1
inactive: Potency [1] | Potency [2] | Potency [3] | Potency [4] | Potency [5] | outcome [6] | outcome [7] | outcome [8] | outcome [9] | outcome [10]

CNS(=O)(=O)CCc1ccc2[nH]cc(C3CCN(C)CC3)c2c1
inactive: Potency [1] | Potency [2] | Potency [3] | Potency [4] | Potency [5] | outcome [6] | outcome [7] | outcome [8] | outcome [9] | outcome [10]

CCC(C)(CCC(C)C)C(=O)O (configuration not stated)
inactive: Potency [1] | Potency [2] | Potency [3] | Potency [4] | Potency [5] | outcome [6] | outcome [7] | outcome [8]

CCNC(=O)C1CC(C)CCC1C(C)C (configuration not stated)
inactive: Potency [1] | Potency [2] | Potency [3] | Potency [4] | Potency [5] | outcome [6] | outcome [7] | outcome [8] | outcome [9] | outcome [10]

COP(=O)(OC)OC(c1ccc(Cl)cc1)P(=O)(OC)OC (configuration not stated)
inactive: Potency [1] | Potency [2] | Potency [3] | Potency [4] | Potency [5] | outcome [6] | outcome [7] | outcome [8] | outcome [9] | outcome [10]

Nc1nnc(-c2cccc(Cl)c2Cl)c(N)n1
inactive: Potency [1] | Potency [2] | Potency [3] | Potency [4] | Potency [5] | outcome [6] | outcome [7] | outcome [8] | outcome [9] | outcome [10]

CC/C=C\CC1=C(C)CCC1=O
inactive: Potency [1] | Potency [2] | Potency [3] | Potency [4] | Potency [5] | outcome [6] | outcome [7] | outcome [8] | outcome [9] | outcome [10]

Cc1cc(Cl)c(C)cc1Cl
inactive: Potency [1] | Potency [2] | Potency [3] | Potency [4] | Potency [5] | outcome [6] | outcome [7] | outcome [8] | outcome [9] | outcome [10]

CCCCCCN
inactive: Potency [1] | Potency [2] | Potency [3] | Potency [4] | Potency [5] | outcome [6] | outcome [7] | outcome [8] | outcome [9] | outcome [10]

Nc1ncnc(Nc2ccccc2)n1
inactive: Potency [1] | Potency [2] | Potency [3] | Potency [4] | Potency [5] | outcome [6] | outcome [7] | outcome [8] | outcome [9] | outcome [10]

CC(C(=O)O)c1ccc2c(c1)CC(=O)c1ccccc1S2 (configuration not stated)
inactive: Potency [1] | Potency [2] | Potency [3] | Potency [4] | Potency [5] | outcome [6] | outcome [7] | outcome [8]

BrCCCCCBr
inactive: Potency [1] | Potency [2] | Potency [3] | Potency [4] | Potency [5] | outcome [6] | outcome [7] | outcome [8] | outcome [9] | outcome [10]

O=S(O)(O)=S
inactive: activity change, negative = cytotoxicity [1] 1.38% [at 8.39 µM] | activation [2] -0.0718% [at 8.39 µM] | activity change, negative = inhibition [3] 2.55% [at 8.39 µM] | activity change, negative = cytotoxicity [4] 5.98% [at 8.39 µM] | activity change, negative = cytotoxicity [5] -1.49% [at 8.39 µM] | viability change, negative = cytotoxic [6] -0.132% [at 6.97 µM] | activity change, negative = cytotoxicity [7] 1.63% [at 6.97 µM] | activation [8] 3.3% [at 6.97 µM] | activity, negative = inhibition [9] 1.85% [at 4.65 µM] | activation [10] 0.644% [at 5.23 µM]

O=C1c2ccccc2C(=O)N1CCl
inactive: Potency [1] | Potency [2] | Potency [3] | Potency [4] | Potency [5] | outcome [6] | outcome [7] | outcome [8] | outcome [9] | outcome [10]

CC(C)(C)c1n[nH]c(=S)n(N)c1=O
inactive: Potency [1] | Potency [2] | Potency [3] | Potency [4] | Potency [5] | outcome [6] | outcome [7] | outcome [8] | outcome [9] | outcome [10]

CCCCN
inactive: Potency [1] | Potency [2] | Potency [3] | Potency [4] | Potency [5] | outcome [6] | outcome [7] | outcome [8] | outcome [9] | outcome [10]

CC[C@H](C)C(=O)O[C@H]1C[C@H](O)C=C2C=C[C@H](C)[C@H](CC[C@@H](O)C[C@@H](O)CC(=O)O)[C@H]21
inactive: Potency [1] | Potency [2] | Potency [3] | Potency [4] | Potency [5] | outcome [6] | outcome [7] | outcome [8]

COC(=O)c1ccccc1C(=O)c1ccc(OCCN2CCCCC2)cc1
inactive: Potency [1] | Potency [2] | Potency [3] | Potency [4] | Potency [5] | outcome [6] | outcome [7] | outcome [8] | outcome [9] | outcome [10]

C[C@H](CCC(=O)O)[C@H]1CC[C@H]2[C@@H]3C(=O)C[C@@H]4CC(=O)CC[C@]4(C)[C@H]3CC(=O)[C@]12C
inactive: Potency [1] | Potency [2] | Potency [3] | Potency [4] | Potency [5] | outcome [6] | outcome [7] | outcome [8] | outcome [9] | outcome [10]

CC1COc2ccccc2N1 (configuration not stated)
inactive: Potency [1] | Potency [2] | Potency [3] | Potency [4] | Potency [5] | outcome [6] | outcome [7] | outcome [8] | outcome [9] | outcome [10]

Cc1ccccc1OCC(O)CO (configuration not stated)
inactive: Potency [1] | Potency [2] | Potency [3] | Potency [4] | Potency [5] | outcome [6] | outcome [7] | outcome [8]

CCCCCCCCOS(=O)(=O)O
inactive: Potency [1] | Potency [2] | Potency [3] | Potency [4] | Potency [5] | outcome [6] | outcome [7] | outcome [8] | outcome [9] | outcome [10]
